From ChEMBL document CHEMBL3988442, “University of Dundee, Small-Polar-MMV Screening Library” (2021) come the findings set out here.

The campaign covered roughly 48,000 compounds. About 13,000 (27%) showed an effect of 50% or more. The list shows a part of the results.

The subject of this assay is Wolbachia pipientis. Put plainly: Anti-Wolbachia Cell-Based Screen. The class given is functional. Also on record: scale not given: in the data most compounds retested in dose-response had high values. As to conditions: 5 µM.
As to `COC(=O)CCNC(=O)c1cccc(C(=O)N(C)c2ccccc2)c1`, the “Percent Effect” value is 2.44%.
The result for `Cc1noc([C@H]2C[C@@H]3CCN(C(=O)c4cccn4C)C[C@H]3O2)n1` reads 59.05%; that for `CC(C)S(=O)(=O)NCC1CCCN(C(=O)c2ccc3c(c2)CCC3)C1` (configuration not stated), -10.39%; that for `CC(C)NC(=O)N1CCC2(CC1)NC(=O)CC2c1ccncc1.O=C(O)C(F)(F)F` (configuration not stated), -5.587%.
With `O=C1N(CC2CC2)C(c2c[nH]nc2-c2cccnc2)NC12CCCC2` (configuration not stated), the “Percent Effect” value turned out to be 1.582%.
The result for `CCN(CC)Cc1cc(=O)n2c(n1)CN(C(=O)c1ccnnc1)CCC2.O=C(O)C(F)(F)F` reads 96.84%; that for `CC(C)NC(=O)NCc1cc(-c2cccc(Cl)c2)nn1C`, 128.3%; that for `Cc1cc(S(=O)(=O)NCC(O)c2sccc2C)ccc1F` (configuration not stated), 4.369%.
The result for `CC(C)OC(=O)CCNC(=O)Nc1cccc2ncccc12` reads -2.669%; that for `Cc1ccc(CN2CC[C@@H](NS(C)(=O)=O)[C@@H]2Cc2ccncc2)o1.O=C(O)C(F)(F)F.O=C(O)C(F)(F)F`, 0.02145%.
As for `CCc1ncnc2c1CCN(S(=O)(=O)c1ccccc1)CC2`, the figure is 113.2%; as for `Cc1cc(C)n(CC2CCCN2C(=O)c2ccc3ccccc3n2)n1` (configuration not stated), 90.81%; as for `COc1cccc(CNc2cnn(CC(F)F)c2)c1`, 110.9%.
As to `COc1cccc(CC2(C(=O)O)CCN(c3ccc(Cl)cn3)CC2)c1`, the “Percent Effect” value is reported as -33.64%.
Consider `CN(C)CCOCc1cncc2c1CCN(C1CCOCC1)C2.O=C(O)C(F)(F)F.O=C(O)C(F)(F)F.O=C(O)C(F)(F)F`, for which the “Percent Effect” value worked out at 96.48%.
The result for `COc1ccc(C(=O)NC2CC2)c(OC2CCN(CC3CC3)CC2)c1` reads 4.837%; that for `CC(C)(C)c1cc(=O)n2c(n1)SCC(C(=O)NCc1ccco1)C2` (configuration not stated), 102.3%; that for `CC(=O)N1CCC(Oc2cccc(C#N)c2)CC1`, -7.429%.
On to `CO[C@@H]1CC[C@H]2[C@H]1OCCN2C(=O)c1ccco1`, for which the “Percent Effect” value is listed as -5.889%.
The result for `CCC(NC(=O)Cn1ccc(=O)n(C)c1=O)c1ccccc1OC` (configuration not stated) reads 2.411%.
As for `CCN(Cc1cc(Cl)ccc1OC)Cc1ncnn1CC`, the figure is 0.2011%; as for `O=C(Nc1cc(F)ccc1OCC1CCCO1)N1CCSCC1` (configuration not stated), 95.33%.
The result for `CC1NC(=O)COC12CCN(C(=O)Cc1ccsc1)CC2` (configuration not stated) reads -21.8%.
With `COc1cc(C)cc(-c2nc3c([nH]2)CCNC3)c1OC`, the “Percent Effect” value is reported as 7.084%.
As for `O=C(COC1CCCC1)N1C[C@@H]2COC[C@]2(COc2cccnc2)C1.O=C(O)C(F)(F)F`, the figure is 91.64%.
The result for `COCC1c2nnn(CC3CC3)c2CCN1C(=O)c1cccc(F)c1` (configuration not stated) reads -7.214%.
The result for `CC(O)CN1CC(C)(C)CN(C(=O)CCc2ccccc2)CC1=O` (configuration not stated) reads 108.2%; that for `O=C(NCCn1cccc1)C(c1cccnc1)N1CCCC1` (configuration not stated), 4.567%; that for `O=C(NCC1CC1)c1cc(C2CC2)nc2onc(C3CCCNC3)c12` (configuration not stated), 103.5%.
Turning to `CC(=O)N1CCCC(C(=O)NCCOc2cc(C)cc(C)c2)C1` (configuration not stated), the “Percent Effect” value worked out at 99.72%.
The result for `N#Cc1ncn(CCS(=O)(=O)c2ccc(Br)cc2)n1` reads 14.03%; that for `Fc1ccc(CN2CCOC(Cn3cncn3)C2)c2ncccc12` (configuration not stated), -8.547%; that for `Cc1cnc(C(=O)N2CC[C@H]3C[C@@H](c4nc(C)cs4)O[C@@H]3C2)cn1`, -16.87%.
As for `Cc1cccc2nc(CSCC(=O)Nc3nnc(C(C)C)s3)cc(=O)n12`, the figure is 122.4%; as for `COc1cc(N2CCC3(C2)CN(c2cccnc2)C(=O)CN3C)ncn1` (configuration not stated), -13.12%.
The result for `CC(C)CCN(C(=O)c1cc2c([nH]c1=O)CCCC2=O)C1CC1` reads -4.935%; that for `Cc1ccc(S(=O)(=O)N(C)Cc2nccs2)cc1N(C)C`, 7.403%.
On to `Cc1occc1C(=O)N1CCO[C@H]2[C@H](OCc3ccccn3)CC[C@@H]21.O=C(O)C(F)(F)F`, for which the “Percent Effect” value is -3.941%.
As to `Cc1ccccc1OCCCNC(=O)C1(C)CC(=O)N2C=CC=CC2=N1` (configuration not stated), the “Percent Effect” value was found to be 112.8%.
As for `CSc1ncc(C(=O)N2C[C@H]3CC[C@@H]2CN(c2ncccn2)C3)cn1`, the figure is -34.6%; as for `Cc1nc2c(c(N3CCCOCC3)n1)CCN(C(=O)N1CCCC1)CC2`, 0.8074%; as for `COc1c(C2CCCN2Cc2c(C)noc2C)c(C)nn1C` (configuration not stated), -0.2322%.
As for `CN(C)C(=O)NC1COC2(CCN(Cc3ccc(N(C)C)cc3)CC2)C1` (configuration not stated), the figure is 6.702%; as for `CC(NC(=O)NCCNc1ncccn1)c1cccs1` (configuration not stated), 10.74%.
For `CS(=O)(=O)CCNC(=O)C1(c2cccc(Cl)c2)CCCCC1`, the “Percent Effect” value was 4.174%.
As for `CN(CCO)C[C@@H]1CN(C(=O)c2c(F)cccc2Cl)C[C@@H]1CO`, the figure is -7.74%.
As for `CSc1ccc(-c2nc(CN3CCC(CN)C3)c(C)o2)cc1` (configuration not stated), the figure is -1.027%.
For `O=C(O)C(F)(F)F.O=C(O)C(F)(F)F.c1cncc(CN2CCCn3nnc(COCC4CC4)c3C2)c1`, the “Percent Effect” value was -24.42%.
As for `CC(C)(O)c1cn(C2CCN(c3ncccc3Cl)CC2)nn1`, the figure is -4.75%.
The result for `CC(NC(=O)NCCCNS(C)(=O)=O)c1ccncc1` (configuration not stated) reads 0.1158%.
As for `O=C1CCC2(CCCN(c3ncc(F)cn3)CC2)N1CC1CC1` (configuration not stated), the figure is -5.991%.
For the compound `CS(=O)(=O)c1cccc(C(=O)NCc2nc3cc(F)ccc3[nH]2)c1`, the “Percent Effect” value came out at 93.8%.
The result for `CC(=O)N1CCC(C(=O)NC2CC(C)(C)Oc3cc(C)ccc32)CC1` (configuration not stated) reads -7.853%; that for `CCNc1nc(-c2cccnc2)c(-c2ccnc(NCCO)n2)s1`, 103.5%.
As for `Cc1cc(C(=O)N2CCC3(CC2)CN(CCN(C)C)C(=O)O3)nc(C)n1`, the figure is -4.106%; as for `COc1ccc(-c2cnc(CN3CCCC3CO)o2)cc1` (configuration not stated), -7.324%.
`CN(C)[C@@H]1COC[C@@H]2CN(Cc3ccc4c(c3)OCO4)C[C@@H]21.O=C(O)C(F)(F)F.O=C(O)C(F)(F)F`: the “Percent Effect” value is reported as -14.92%.
The result for `CCC(c1ccccc1)N1CCN(C(=O)c2cc(C(N)=O)c[nH]2)CC1` (configuration not stated) reads -8.4%; that for `CCOC(=O)N1CCN(CC(=O)Nc2nnc(C)s2)CC1`, -13.53%; that for `CCOC(=O)C1CCCCN1Cc1c[nH]nc1-c1ccc(F)cc1F` (configuration not stated), -25.87%.
The result for `Cc1onc(N)c1S(=O)(=O)N1CCCCC1C` (configuration not stated) reads -5.745%; that for `COCC(C)NC(=O)c1nnn(-c2ccc(OC)cc2)n1` (configuration not stated), 5.009%; that for `CC(C)c1nn(C)c(N2CCOCC2)c1CNCCS(C)(=O)=O`, -4.469%.
As for `Cc1c(C2CCCN(C(=O)c3ccncc3)C2)n2c(nc1=O)CCC2.Cl` (configuration not stated), the figure is 99.59%.
As for `NC(=O)c1cc(C2CCCN(C(=O)CCc3cscn3)C2)n[nH]1` (configuration not stated), the “Percent Effect” value is on record as 0.5679%.
The result for `CNS(=O)(=O)CCNC(=O)[C@@]12CNC[C@@H]1CN(C1CCCC1)C2` reads -0.715%; that for `O=C(Nc1ccccc1)C1CN(Cc2ccsc2)CC12CCOCC2.O=C(O)C(F)(F)F` (configuration not stated), 4.234%.
Consider `Cn1ccnc1CN1CCN(Cc2ccccc2C#N)CC1`, for which the “Percent Effect” value is recorded as 1.879%.
As for `Cc1cc(N(C)C)nc(N2CCCC2c2cc(C)on2)n1` (configuration not stated), the figure is 41.35%; as for `CC(C(=O)N1CCC(Nc2cccnn2)CC1)n1cccn1` (configuration not stated), 60.47%; as for `CCC1CN(C(=O)c2ccc(O)c(C)c2)CCN1C(C)C` (configuration not stated), -1.675%.
As for `Cc1nn(CC(=O)N2CCN(Cc3cn(C)nc3C)CC2)cc1Br`, the figure is 147.4%; as for `COCC1c2nnn(C)c2CCN1C(=O)Cc1ccccn1` (configuration not stated), 111.4%.
The result for `CC(C)N1CC(c2ncc(-c3ccc4c(c3)OCCO4)[nH]2)CC1=O` (configuration not stated) reads 5.292%.
For the compound `Cl.Cn1cccc1C(=O)N1CCc2c(CNS(C)(=O)=O)cncc2C1`, the “Percent Effect” value was found to be 99.59%.
Consider `Cn1cnc(S(=O)(=O)NCCCN2CCCC2=O)c1Cl`, for which the “Percent Effect” value was 106%.
As for `Cn1c(-c2ccc(F)cc2)cn2cc(C(=O)N3CC[C@@H](O)C3)nc2c1=O`, the figure is 4.586%; as for `N#Cc1ccsc1N1CCC(Sc2ccncc2)C1=O` (configuration not stated), 81.54%; as for `O=C(O)C(F)(F)F.O=C([C@H]1COC[C@H]2CN(c3ncc(F)cn3)C[C@H]21)N1CCOCC1`, -8.043%.
On to `Cn1ccnc1C1CCN(CCC2CCOC2)CC1` (configuration not stated), for which the “Percent Effect” value is -2.458%.
The result for `O=C(O)C(F)(F)F.O=C(O)C(F)(F)F.c1cncc(COCc2nnn3c2CN(Cc2ccsc2)CC3)c1` reads 109.1%; that for `NC(=O)CSc1ccccc1NC(=O)C1CCCCC1`, 84.77%.
As for `COC1CCN(CCNC(=O)NC(C)c2cccc(Cl)c2)CC1` (configuration not stated), the figure is 14.59%; as for `O=C1NCCCC[C@@H]1Nc1ccc(-c2nc(C3CC3)no2)cn1`, -3.27%.
As for `CC(C)(C)NS(=O)(=O)c1ccccc1CNCc1cccc(O)c1`, the figure is -1.047%; as for `COC(=O)CCNC(=O)c1nnn(-c2ccc(F)cc2)c1C1CC1`, 1.406%; as for `CN(C)c1cc2c(nn1)CCN(C(=O)Cc1ccc3c(c1)CCO3)C2`, -10.79%.
For `Cc1ccc(CCN2CCC(N(C)Cc3noc(C4CC4)n3)C2)cc1` (configuration not stated), the “Percent Effect” value was 33.43%.
As for `O=C(c1cc(Cl)cc(Cl)c1)N1CCN(c2nccs2)CC1`, the figure is -10.96%; as for `COCCC(=O)N1C[C@H](C(C)C)[C@@H](N(C)C)C1`, 108.6%.
As for `CCCc1nnc(NC2CCN(C3CCOCC3)CC2)o1`, the figure is -6.121%; as for `COc1cccc(CN2CCCCCC2c2sccc2C)c1O` (configuration not stated), 115%; as for `O=C(NC1CCS(=O)(=O)c2ccccc21)c1cccs1` (configuration not stated), 3.993%.
Regarding `CC(C)NC(=O)CS(=O)(=O)Cc1cc(Cl)c2c(c1)OCCO2`, the “Percent Effect” value is 2.891%.
The result for `Cc1cccc(CN2C[C@@H]3COC[C@]3(CNC(=O)C3CCC3)C2)c1.O=C(O)C(F)(F)F` reads 92.72%; that for `O=C(CNC(=O)C1CC1)NCc1ccc(Cl)s1`, 12.79%.
As for `CCN(c1ccc(C(=O)Nc2c(C)nn(C(C)C)c2C)cc1)C(C)C`, the figure is -6.116%; as for `O=C(NC1CCCOc2cc(Cl)ccc21)c1ccc(=O)[nH]n1` (configuration not stated), 103.9%; as for `O=C(Nc1ccccc1OC1CCOC1)c1cc[nH]n1` (configuration not stated), -3.911%.
As for `Cc1nn(C)c(C)c1NC(=O)CCn1ncc2c(C)cccc21`, the figure is -5.64%.
For the compound `Cn1ccnc1CN1CCCC(CCc2ccc(F)c(F)c2)C1` (configuration not stated), the “Percent Effect” value was 5.156%.
As for `Cn1nc(C2CCNC2)c2c(C(=O)NC3CC3)cc(C3CC3)nc21` (configuration not stated), the figure is 110%; as for `COc1cccc(CN2CCC(CO)(Cc3ccc(Cl)cc3)CC2)c1O`, -4.953%.
The result for `Cc1cc(N[C@H](CO)COCc2ccccc2)n2nc(C)cc2n1` reads 2.305%.
As for `O=C(NCCc1nncn1C1CC1)C1SCCc2sccc21` (configuration not stated), the figure is -5.898%.
`O=C(O)C(F)(F)F.O=C(O)C(F)(F)F.O=C(O)C(F)(F)F.c1cc(CN2CCOCC3(C2)CN(Cc2nccs2)CCO3)ccn1` (configuration not stated): the “Percent Effect” value turned out to be -17.66%.
The result for `NC(=O)COc1ccc(CN2CCC3(CC2)[C@H](O)C[C@@H]3O)cc1Cl` reads 17.24%.
